Hit rate of the full screen: of about 5,500 compounds, about 2,000 (36%) were called active. Roughly 18% stayed inconclusive and do not appear here. Cut-off read from the data, not from the text of the source: active = normalized growth mostly below about 0.91 (no sharp cut-off); inconclusive = no clear call, values can overlap the other calls; inactive = mostly above about 0.92. The list shows a part of the results.
Test: chemical genetic growth profiling, strain panel (AID 1159580);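 note: tested at 20 µM; growth read once vehicle control cultures reached saturation at 30 °C; 1 = growth at the plate median or of vehicle wells; lower values mean less growth of the strain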
Details: S. cerevisiae deletion strains, growth OD

Measured: normalized growth

O=C(OC1Cc2c(O)cc(O)cc2OC1c1cc(=O)c(O)c2c(O)c(O)cc(C3Oc4cc(O)cc(O)c4CC3O)c2c1)c1cc(O)c(O)c(O)c1 (stereo not drawn)
inactive: locus YAL030W, strain snc1, active compounds read low 0.971 | locus YBL061C, strain skt5, active compounds read low 0.932 | locus YBR021W, strain FUR4, active compounds read low 1.05 | locus YBR171W, strain sec66, active compounds read low 0.972 | locus YBR279W, strain paf1, active compounds read low 0.942 | locus YCL011C, strain gbp2, active compounds read low 0.948 | locus YCL016C, strain dcc1, active compounds read low 0.976 | locus YCL061C, strain MRC1, active compounds read low 0.942 | locus YCL069W, strain vba3, active compounds read low 0.986 | locus YCR088W, strain abp1, active compounds read low 1 | locus YDL005C, strain med2, active compounds read low 0.996 | locus YDL040C, strain nat1, active compounds read low 1 | locus YDL185W, strain tfp1, active compounds read low 0.92 | locus YDR001C, strain nth1, active compounds read low 0.992 | locus YDR159W, strain sac3, active compounds read low 1.06 | locus YDR195W, strain ref2 1.03 | locus YDR297W, strain sur2, active compounds read low 0.966 | locus YDR335W, strain msn5, active compounds read low 0.938 | locus YDR392W, strain spt3, active compounds read low 0.939 | locus YEL003W, strain gim4, active compounds read low 0.946 | locus YEL037C, strain rad23, active compounds read low 0.946 | locus YEL061C, strain CIN8 (second series), active compounds read low 0.992 | locus YER015W, strain faa2, active compounds read low 0.93 | locus YER016W, strain bim1, active compounds read low 0.968 | locus YER110C, active compounds read low 1.01 | locus YER155C, strain BEM2 (second series), active compounds read low 0.927 | locus YER155C, strain BEM2, active compounds read low 0.982 | locus YGL078C, strain dbp3, active compounds read low 1 | locus YGL167C, strain pmr1, active compounds read low 0.969 | locus YGL227W, strain vid30, active compounds read low 1 | locus YGL240W, strain doc1, active compounds read low 1 | locus YHR094C, strain hxt1, active compounds read low 0.982 | locus YIL125W, strain kgd1, active compounds read low 0.995 | locus YIR030C, strain dcg1, active compounds read low 0.956 | locus YJL092W, strain hpr5, active compounds read low 0.992 | locus YJL095W, strain BCK1 (second series), active compounds read low 0.96 | locus YJL115W, strain asf1, active compounds read low 0.986 | locus YJL129C, strain trk1, active compounds read low 1.04 | locus YJL154C, strain vps35, active compounds read low 1 | locus YJL168C, strain set2, active compounds read low 0.954 | locus YJL187C, strain SWE1, active compounds read low 0.95 | locus YKL009W, strain mrt4, active compounds read low 1.02 | locus YKL068W, active compounds read low 0.996 | locus YKL085W, strain MDH1 (second series), active compounds read low 0.994 | locus YKL085W, strain MDH1, active compounds read low 0.994 | locus YKL160W, strain elf1, active compounds read low 0.969 | locus YKR026C, strain gcn3, active compounds read low 0.967 | locus YKR091W, strain srl3, active compounds read low 1 | locus YLL001W, strain dnm1, active compounds read low 0.967 | locus YLL026W, active compounds read low 0.978 | locus YLL041C, strain sdh2, active compounds read low 0.989 | locus YLR027C, strain aat2, active compounds read low 0.955 | locus YLR102C, strain apc9, active compounds read low 0.973 | locus YLR221C, strain rsa3, active compounds read low 0.925 | locus YLR258W, strain gsy2, active compounds read low 0.946 | locus YLR320W, strain mms22, active compounds read low 0.927 | locus YLR342W, strain FKS1, active compounds read low 0.929 | locus YLR370C, strain arc18, active compounds read low 0.916 | locus YLR384C, strain iki3, active compounds read low 0.971 | locus YML120C, strain ndi1, active compounds read low 0.952 | locus YML124C, strain tub3, active compounds read low 0.958 | locus YMR078C, strain ctf18, active compounds read low 0.973 | locus YMR125W, strain sto1, active compounds read low 1.03 | locus YMR129W, active compounds read low 1 | locus YMR205C, strain PFK2, active compounds read low 0.901 | locus YNL071W, strain lat1, active compounds read low 1 | locus YNL248C, strain rpa49, active compounds read low 0.986 | locus YNL250W, strain rad50, active compounds read low 0.99 | locus YNL271C, strain bni1, active compounds read low 0.963 | locus YNL298W, strain CLA4, active compounds read low 1 | locus YNL307C, strain MCK1, active compounds read low 0.93 | locus YNL322C, strain KRE1 (second series), active compounds read low 1.02 | locus YNR049C, strain mso1, active compounds read low 0.997 | locus YOL012C, strain htz1 0.293 | locus YOR001W, strain rrp6, active compounds read low 0.962 | locus YOR070C, strain gyp1, active compounds read low 0.938 | locus YOR080W, strain dia2, active compounds read low 0.966 | locus YOR083W, strain WHI5, active compounds read low 0.937 | locus YOR265W, strain rbl2, active compounds read low 0.969 | locus YOR316C, strain cot1, active compounds read low 0.958 | locus YPL078C, strain atp4, active compounds read low 0.957 | locus YPL106C, strain sse1, active compounds read low 0.872 | locus YPL240C, strain hsp82, active compounds read low 0.97 | locus YPR119W, strain clb2, active compounds read low 0.988 | locus YPR141C, strain kar3, active compounds read low 0.993 | locus YPR163C, strain tif3, active compounds read low 0.969
active: locus YAL013W, strain DEP1, active compounds read low 0.132 | locus YAL021C, strain ccr4, active compounds read low 0.794 | locus YAL026C, strain drs2, active compounds read low 0.856 | locus YBR009C, strain hhf1, active compounds read low 0.901 | locus YBR023C, strain chs3, active compounds read low 0.87 | locus YBR229C, strain ROT2, active compounds read low 0.766 | locus YBR231C, strain swc5, active compounds read low 0.819 | locus YCL029C, strain bik1, active compounds read low 0.816 | locus YDL035C, strain GPR1, active compounds read low 0.158 | locus YDL074C, strain BRE1, active compounds read low 0.286 | locus YDL101C, strain DUN1, active compounds read low 0.194 | locus YDL192W, strain arf1, active compounds read low 0.747 | locus YDR069C, strain doa4, active compounds read low 0.71 | locus YDR101C, strain arx1, active compounds read low 0.91 | locus YDR137W, strain rgp1, active compounds read low 0.844 | locus YDR150W, strain NUM1, active compounds read low 0.651 | locus YDR162C, strain NBP2, active compounds read low 0.0937 | locus YDR318W, strain mcm21, active compounds read low 0.828 | locus YDR334W, strain swr1, active compounds read low 0.873 | locus YDR388W, active compounds read low 0.888 | locus YDR502C, strain sam2, active compounds read low 0.645 | locus YEL061C, strain CIN8, active compounds read low 0.417 | locus YER111C, strain swi4, active compounds read low 0.885 | locus YER167W, strain BCK2, active compounds read low 0.585 | locus YFR010W, strain ubp6, active compounds read low 0.862 | locus YGL086W, strain mad1, active compounds read low 0.795 | locus YGL173C, strain kem1, active compounds read low 0.81 | locus YGL248W, strain PDE1, active compounds read low 0.345 | locus YGL253W, strain hxk2, active compounds read low 0.887 | locus YGR078C, strain PAC10, active compounds read low 0.704 | locus YGR135W, strain pre9, active compounds read low 0.67 | locus YGR229C, strain SMI1, active compounds read low 0.0876 | locus YGR252W, strain gcn5, active compounds read low 0.56 | locus YHR013C, strain ard1, active compounds read low 0.805 | locus YHR027C, strain rpn1, active compounds read low 0.812 | locus YHR030C, strain SLT2, active compounds read low 0.59 | locus YHR079C, strain IRE1 (second series), active compounds read low 0.864 | locus YHR129C, strain ARP1, active compounds read low 0.536 | locus YHR142W, strain chs7, active compounds read low 0.841 | locus YHR200W, strain rpn10, active compounds read low 0.794 | locus YIL066C, strain RNR3, active compounds read low 0.0947 | locus YIL073C, strain SPO22, active compounds read low 0.159 | locus YJL095W, strain BCK1, active compounds read low 0.154 | locus YJL134W, strain LCB3, active compounds read low 0.732 | locus YJL164C, strain tpk1, active compounds read low 0.868 | locus YJL166W, strain qcr8, active compounds read low 0.883 | locus YJL187C, strain SWE1 (second series), active compounds read low 0.0967 | locus YJR043C, strain POL32, active compounds read low 0.203 | locus YJR075W, strain HOC1, active compounds read low 0.58 | locus YKL190W, strain CNB1, active compounds read low 0.126 | locus YKR001C, strain vps1, active compounds read low 0.688 | locus YLR039C, strain RIC1, active compounds read low 0.17 | locus YLR058C, strain SHM2, active compounds read low 0.183 | locus YLR262C, strain YPT6 (second series), active compounds read low 0.811 | locus YLR262C, strain YPT6, active compounds read low 0.342 | locus YLR268W, strain sec22, active compounds read low 0.609 | locus YLR330W, strain CHS5, active compounds read low 0.708 | locus YLR342W, strain FKS1 (second series), active compounds read low 0.263 | locus YLR357W, strain rsc2, active compounds read low 0.744 | locus YLR371W, strain rom2, active compounds read low 0.711 | locus YLR418C, strain cdc73, active compounds read low 0.356 | locus YML016C, strain PPZ1, active compounds read low 0.0879 | locus YML032C, strain rad52, active compounds read low 0.879 | locus YMR058W, strain fet3, active compounds read low 0.252 | locus YMR223W, strain ubp8, active compounds read low 0.761 | locus YMR231W, strain pep5, active compounds read low 0.866 | locus YMR307W, strain GAS1, active compounds read low 0.339 | locus YNL067W, strain RPL9B, active compounds read low 0.486 | locus YNL128W, strain TEP1, active compounds read low 0.145 | locus YNL153C, strain GIM3, active compounds read low 0.417 | locus YNL209W, strain ssb2, active compounds read low 0.749 | locus YNL233W, strain BNI4, active compounds read low 0.621 | locus YNR052C, strain pop2, active compounds read low 0.648 | locus YOL006C, strain TOP1, active compounds read low 0.139 | locus YOL147C, strain pex11, active compounds read low 0.865 | locus YOR061W, strain CKA2, active compounds read low 0.383 | locus YOR069W, strain VPS5, active compounds read low 0.485 | locus YOR106W, strain vam3, active compounds read low 0.657 | locus YOR136W, strain idh2, active compounds read low 0.906 | locus YOR144C, strain elg1, active compounds read low 0.915 | locus YOR184W, strain ser1, active compounds read low 0.578 | locus YOR270C, strain vph1, active compounds read low 0.638 | locus YOR290C, strain snf2, active compounds read low 0.827 | locus YPL051W, strain arl3, active compounds read low 0.827 | locus YPL241C, strain CIN2, active compounds read low 0.636 | locus YPR167C, strain met16, active compounds read low 0.878 | strain wtn01, active compounds read low 0.667

Source: PubChem BioAssay AID1159580 (chemical genetic matrix, 2015)
